# Measured values published in PubChem BioAssay (EPA / NIEHS).
# Where “and” joins values, the source holds several entries; their conditions need not be identical. Identical values can stand only once. Inconclusive results are not listed. Some structures have more than one record in an assay (separate samples or runs), and their calls can disagree. Calls of active or inactive are those of the source. Rule for the calls, unless noted: active = hit-call score of the fitted dose curve at least 0.9, where 1 is the maximum; inconclusive = response in the unintended direction; inactive = score below 0.9.
# Tests used:
# [1] = biological target: Estrogen receptor (Homo sapiens) (UniProt P03372); test: OT_ER_ERaERa_1440: Odyssey Thera (OT) 24-hour HEK293T Protein-Complementation Assay for Estrogen Receptor-alpha/-alpha Homodimer (AID 2283349);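 note: hits raise fluorescence above DMSO for agonists and antagonists alike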
# Sequence of Estrogen receptor (Homo sapiens) (P03372 whole entry, looked up, the tested form may be a part): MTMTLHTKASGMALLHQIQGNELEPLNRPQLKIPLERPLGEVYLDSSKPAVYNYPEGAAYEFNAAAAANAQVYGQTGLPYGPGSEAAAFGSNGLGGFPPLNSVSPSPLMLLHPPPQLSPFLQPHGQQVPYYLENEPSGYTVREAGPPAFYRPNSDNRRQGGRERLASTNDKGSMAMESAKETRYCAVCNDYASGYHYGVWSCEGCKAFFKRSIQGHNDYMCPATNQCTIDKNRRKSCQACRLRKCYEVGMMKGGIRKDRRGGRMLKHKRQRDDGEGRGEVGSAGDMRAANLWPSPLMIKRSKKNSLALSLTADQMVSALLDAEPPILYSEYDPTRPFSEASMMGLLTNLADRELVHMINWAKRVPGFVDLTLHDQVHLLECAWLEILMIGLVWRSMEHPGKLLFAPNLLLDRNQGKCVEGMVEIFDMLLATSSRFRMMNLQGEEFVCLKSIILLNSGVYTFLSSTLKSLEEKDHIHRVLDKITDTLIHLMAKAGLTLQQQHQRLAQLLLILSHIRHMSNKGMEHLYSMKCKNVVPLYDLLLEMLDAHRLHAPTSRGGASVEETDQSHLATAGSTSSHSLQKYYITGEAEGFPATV
# Outline: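 HEK293T cells stably expressing the human ER alpha ligand-binding domain (aa 310-547) as a homodimer PCA were dosed for 24 hours. Fluorescence intensity was read by laser scanning cytometry, and gain of signal was fitted relative to DMSO vehicle.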
# [2] = biological target: Estrogen receptor (Homo sapiens) (UniProt P03372); test: OT_ER_ERaERa_0480: Odyssey Thera (OT) 8-hour HEK293T Protein-Complementation Assay for Estrogen Receptor-alpha/-alpha Homodimer (AID 2283351);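 note: rise in fluorescence from reassembled reporter fragments on ERα LBD homodimer in nucleus or whole cell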
# Outline: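 HEK293T cells stably expressing the human ERα ligand-binding domain (aa 310-547) as a homodimer PCA were dosed with compound for 8 h. Gain of fluorescence intensity versus DMSO vehicle was read by laser scanning cytometry.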
# [3] = biological target: rat Glycine Receptor, Strychnine-sensitive (GlyRStrySens), Glra1 (gene 25674) (UniProt P07727); test: NVS_LGIC_rGlyRStrySens: NovaScreen (NVS) Ligand-Gated Ion Channel Assay for rat Glycine Receptor, Strychnine-sensitive (GlyRStrySens) (AID 2283341)
# Sequence of rat Glycine Receptor, Strychnine-sensitive (GlyRStrySens), Glra1 (gene 25674) (P07727 whole entry, looked up): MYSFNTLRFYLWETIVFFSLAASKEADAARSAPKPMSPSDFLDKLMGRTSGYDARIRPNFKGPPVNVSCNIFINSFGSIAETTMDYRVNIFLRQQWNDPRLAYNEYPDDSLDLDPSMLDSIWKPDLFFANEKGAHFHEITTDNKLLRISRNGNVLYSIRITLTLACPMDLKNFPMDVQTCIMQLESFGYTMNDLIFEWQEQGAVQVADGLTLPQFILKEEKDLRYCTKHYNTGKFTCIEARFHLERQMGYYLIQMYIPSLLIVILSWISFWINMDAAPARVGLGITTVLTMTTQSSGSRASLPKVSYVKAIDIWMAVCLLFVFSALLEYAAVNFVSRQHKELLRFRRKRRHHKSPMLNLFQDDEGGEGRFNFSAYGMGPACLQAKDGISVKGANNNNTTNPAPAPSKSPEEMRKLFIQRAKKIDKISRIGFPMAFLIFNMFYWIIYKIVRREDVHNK
# Outline: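 Radioligand displacement on rat spinal cord membranes, 1 hr, filter scintillation read-out. Single-concentration duplicate screen at 25 uM; chemicals meeting threshold (e.g., 30% inhibition) rerun in concentration-response up to 50 uM. Loss of binding fitted versus DMSO.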
# [4] = biological target: bovine Estrogen Receptor (ER), ESR1 (gene 407238) (UniProt P49884); test: NVS_NR_bER: NovaScreen (NVS) Nuclear Receptor Binding Assay for bovine Estrogen Receptor (ER) (AID 2283345);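 note: actives lower the bound radioligand count which means they displace the ER ligand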
# Sequence of bovine Estrogen Receptor (ER), ESR1 (gene 407238) (P49884 whole entry, looked up): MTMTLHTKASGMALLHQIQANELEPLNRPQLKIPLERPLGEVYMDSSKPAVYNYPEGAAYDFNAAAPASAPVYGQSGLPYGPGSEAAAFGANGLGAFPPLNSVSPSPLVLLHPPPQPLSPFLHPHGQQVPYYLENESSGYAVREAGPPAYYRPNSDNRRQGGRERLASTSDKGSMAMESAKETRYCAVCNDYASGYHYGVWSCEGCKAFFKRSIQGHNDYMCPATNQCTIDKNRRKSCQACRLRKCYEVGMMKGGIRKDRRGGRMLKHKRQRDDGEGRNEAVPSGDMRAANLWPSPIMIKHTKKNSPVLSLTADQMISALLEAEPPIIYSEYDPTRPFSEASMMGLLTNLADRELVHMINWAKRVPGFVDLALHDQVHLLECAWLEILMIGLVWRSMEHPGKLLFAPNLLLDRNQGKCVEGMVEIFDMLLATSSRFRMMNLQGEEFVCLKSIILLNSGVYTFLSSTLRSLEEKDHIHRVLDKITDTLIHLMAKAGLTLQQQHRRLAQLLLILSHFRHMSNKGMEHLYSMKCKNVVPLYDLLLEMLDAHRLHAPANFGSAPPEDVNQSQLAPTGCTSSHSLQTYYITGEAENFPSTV
# Outline: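 Scintillation counting of displaced radioligand gave the readout; bovine uterine membrane extract supplied the receptor. Measured 18 h post-dose, normalized to DMSO baseline. Single 25 uM duplicate screen preceded concentration-response follow-up.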
# [5] = biological target: Estrogen receptor (Homo sapiens) (UniProt P03372); test: NVS_NR_hER: NovaScreen (NVS) Nuclear Receptor Binding Assay for human Estrogen Receptor (ER) (AID 2283348)
# Outline: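 Radioligand competitive displacement binding to estrogen receptor from MCF7 extract, cell-free; 18 h after dosing, scintillation read-out. Primary screen in duplicate at 25 uM; actives followed up in concentration series; loss of signal vs DMSO.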
# [6] = biological target: Glutamate receptor ionotropic, kainate 1 (Rattus norvegicus) (UniProt P22756); test: NVS_IC_rKAR: NovaScreen (NVS) Ion Channel Assay for rat Kainic Acid Receptors (KAR) (AID 2283334; active = hit-call score of the fitted dose curve at least 0.9, where 1 is the maximum; inactive = score below 0.9)
# Sequence of Glutamate receptor ionotropic, kainate 1 (Rattus norvegicus) (P22756 whole entry, looked up): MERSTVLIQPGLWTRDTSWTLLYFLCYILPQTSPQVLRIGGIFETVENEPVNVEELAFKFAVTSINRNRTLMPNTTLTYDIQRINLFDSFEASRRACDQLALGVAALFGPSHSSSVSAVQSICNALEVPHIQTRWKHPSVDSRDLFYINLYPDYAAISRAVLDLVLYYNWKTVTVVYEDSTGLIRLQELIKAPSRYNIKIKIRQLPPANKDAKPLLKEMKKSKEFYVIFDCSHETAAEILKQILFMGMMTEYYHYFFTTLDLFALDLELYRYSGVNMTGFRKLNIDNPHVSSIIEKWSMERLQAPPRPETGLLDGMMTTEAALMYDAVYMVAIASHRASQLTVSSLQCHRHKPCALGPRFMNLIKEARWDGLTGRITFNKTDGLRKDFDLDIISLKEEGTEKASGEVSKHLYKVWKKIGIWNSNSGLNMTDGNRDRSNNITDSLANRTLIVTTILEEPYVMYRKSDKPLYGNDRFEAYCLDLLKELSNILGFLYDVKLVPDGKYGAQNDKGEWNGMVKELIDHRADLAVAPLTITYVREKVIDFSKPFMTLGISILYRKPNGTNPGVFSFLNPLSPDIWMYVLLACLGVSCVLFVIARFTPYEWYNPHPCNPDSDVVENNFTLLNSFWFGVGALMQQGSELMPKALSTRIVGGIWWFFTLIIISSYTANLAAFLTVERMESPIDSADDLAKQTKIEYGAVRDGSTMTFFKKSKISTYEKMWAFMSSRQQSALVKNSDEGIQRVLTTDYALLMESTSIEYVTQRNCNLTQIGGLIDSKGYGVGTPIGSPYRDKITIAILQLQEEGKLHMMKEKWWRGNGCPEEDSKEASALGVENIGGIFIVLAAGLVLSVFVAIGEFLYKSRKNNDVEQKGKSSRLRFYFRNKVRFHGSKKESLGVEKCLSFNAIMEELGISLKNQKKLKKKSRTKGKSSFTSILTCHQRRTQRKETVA
# Outline: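 Radioligand displacement binding using rat forebrain membranes, 1 h incubation, filter-based scintillation counting. Screened in duplicate at 25 uM, with actives retested in concentration-response up to 50 uM; fitted against DMSO.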
# [7] = biological target: human Peripheral-type Benzodiazepine Receptor (PBR), TSPO (gene 706) (UniProt P30536); test: NVS_MP_hPBR: NovaScreen (NVS) Membrane Protein Assay for human Peripheral-type Benzodiazepine Receptor (PBR) (AID 2283331);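 note: hits reduce radioligand binding relative to DMSO baseline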
# Sequence of human Peripheral-type Benzodiazepine Receptor (PBR), TSPO (gene 706) (P30536 whole entry, looked up): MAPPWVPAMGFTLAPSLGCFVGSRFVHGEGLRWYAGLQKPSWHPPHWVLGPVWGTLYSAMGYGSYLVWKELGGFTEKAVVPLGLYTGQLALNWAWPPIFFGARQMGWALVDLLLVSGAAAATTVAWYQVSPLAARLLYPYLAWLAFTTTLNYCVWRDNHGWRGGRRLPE
# Outline: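 Radioligand displacement on human colonic cell membranes, 1 h incubation; bound radioactivity by filtration and scintillation counting. Primary screen in duplicate at 25 uM single concentration, actives followed up in concentration series; loss of binding versus DMSO.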
# [8] = biological target: human Constitutive Androstane Receptor (CAR), NR1I3 (gene 9970) (UniProt Q14994); test: NVS_NR_hCAR_Antagonist: NovaScreen (NVS) Nuclear Receptor Binding Assay for human Constitutive Androstane Receptor Antagonism (CAR) (AID 2283344)
# Sequence of human Constitutive Androstane Receptor (CAR), NR1I3 (gene 9970) (Q14994 whole entry, looked up): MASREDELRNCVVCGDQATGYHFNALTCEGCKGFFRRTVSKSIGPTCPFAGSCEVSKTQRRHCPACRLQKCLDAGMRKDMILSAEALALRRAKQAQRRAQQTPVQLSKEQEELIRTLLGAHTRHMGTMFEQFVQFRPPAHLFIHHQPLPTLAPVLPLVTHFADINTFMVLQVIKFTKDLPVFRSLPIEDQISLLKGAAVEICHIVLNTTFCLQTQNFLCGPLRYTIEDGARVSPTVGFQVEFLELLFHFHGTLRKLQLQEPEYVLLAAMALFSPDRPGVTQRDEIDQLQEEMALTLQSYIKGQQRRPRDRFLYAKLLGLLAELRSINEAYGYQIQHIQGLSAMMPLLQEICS
# Outline: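 Cell-free TR-FRET binding read 1 h after dosing, antagonist mode; loss of signal versus DMSO baseline. Primary screen in duplicate at a single 25 uM; actives retested in concentration series.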
# [9] = biological target: Bile acid receptor (Homo sapiens) (UniProt Q96RI1); test: NVS_NR_hFXR_Agonist: NovaScreen (NVS) Nuclear Receptor Binding Assay for human Farnesoid X Receptor Agonism (FXR) (AID 2283347)
# Sequence of Bile acid receptor (Homo sapiens) (Q96RI1 whole entry, looked up): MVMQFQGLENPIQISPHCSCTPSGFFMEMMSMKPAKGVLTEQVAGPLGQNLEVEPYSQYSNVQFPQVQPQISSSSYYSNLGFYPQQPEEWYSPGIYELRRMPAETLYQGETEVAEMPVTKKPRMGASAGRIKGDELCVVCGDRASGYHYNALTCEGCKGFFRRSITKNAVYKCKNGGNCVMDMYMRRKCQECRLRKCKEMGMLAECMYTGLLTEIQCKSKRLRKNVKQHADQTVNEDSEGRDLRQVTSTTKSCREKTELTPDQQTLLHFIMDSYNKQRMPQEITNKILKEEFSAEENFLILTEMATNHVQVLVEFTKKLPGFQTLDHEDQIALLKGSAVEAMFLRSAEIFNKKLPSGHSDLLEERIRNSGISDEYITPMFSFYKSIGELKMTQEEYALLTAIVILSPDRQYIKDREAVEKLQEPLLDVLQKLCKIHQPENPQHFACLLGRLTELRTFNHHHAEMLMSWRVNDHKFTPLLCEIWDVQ
# Outline: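 Cell-free TR-FRET binding assay with extracted human FXR protein, agonist format, read 1 h after dosing. Primary screen at 25 uM single concentration in duplicate, actives retested in concentration series; gain of signal versus DMSO.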
# [10] = test system: guinea pig Histamine Receptor (H2), gene 100729734; test: NVS_GPCR_gH2: NovaScreen (NVS) G Protein-Coupled Receptor Assay for guinea pig Histamine Receptor (H2) (AID 2283342)
# Outline: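 Radioligand displacement on guinea pig striatal membranes, 1 h after dosing, filter-based scintillation counting; loss of signal versus DMSO. Single-point screen at 25 uM in duplicate, then concentration-response up to 50 uM.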
# [11] = biological target: Bile acid receptor (Homo sapiens) (UniProt Q96RI1); test: NVS_NR_hFXR_Antagonist: NovaScreen (NVS) Nuclear Receptor Binding Assay for human Farnesoid X Receptor Antagonism (FXR) (AID 2283350)
# Outline: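 Cell-free TR-FRET ligand-binding read-out on human FXR (NR1H4) in antagonist mode, measured 1 h after dosing. Primary screen in duplicate at 25 uM, actives retested in concentration series; signal loss scored versus DMSO.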
# [12] = biological target: rat Peripheral-type Benzodiazepine Receptor (PBR), Tspo (gene 24230) (UniProt P16257); test: NVS_MP_rPBR: NovaScreen (NVS) Membrane Protein Assay for rat Peripheral-type Benzodiazepine Receptor (PBR) (AID 2283335)
# Sequence of rat Peripheral-type Benzodiazepine Receptor (PBR), Tspo (gene 24230) (P16257 whole entry, looked up): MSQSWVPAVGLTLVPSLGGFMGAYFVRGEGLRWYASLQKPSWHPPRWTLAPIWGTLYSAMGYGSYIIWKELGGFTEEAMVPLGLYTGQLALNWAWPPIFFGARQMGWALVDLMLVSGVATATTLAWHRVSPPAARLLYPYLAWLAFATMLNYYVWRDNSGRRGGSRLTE
# Outline: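 Radioligand displacement, rat kidney membrane prep, 1 h exposure, filter-based scintillation read; DMSO baseline, loss-of-signal scored. Primary screen at 25 uM in duplicate, actives followed up in concentration series.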
# [13] = biological target: bovine Gamma-Aminobutyric Acid Type A Receptor Agonist (GABAR Agonist), GABRA1 (gene 780973) (UniProt P08219); test: NVS_LGIC_bGABAR_Agonist: NovaScreen (NVS) Ligand-Gated Ion Channel Assay for bovine Gamma-Aminobutyric Acid Type A Receptor Agonist (GABAR Agonist) (AID 2283338)
# Sequence of bovine Gamma-Aminobutyric Acid Type A Receptor Agonist (GABAR Agonist), GABRA1 (gene 780973) (P08219 whole entry, looked up): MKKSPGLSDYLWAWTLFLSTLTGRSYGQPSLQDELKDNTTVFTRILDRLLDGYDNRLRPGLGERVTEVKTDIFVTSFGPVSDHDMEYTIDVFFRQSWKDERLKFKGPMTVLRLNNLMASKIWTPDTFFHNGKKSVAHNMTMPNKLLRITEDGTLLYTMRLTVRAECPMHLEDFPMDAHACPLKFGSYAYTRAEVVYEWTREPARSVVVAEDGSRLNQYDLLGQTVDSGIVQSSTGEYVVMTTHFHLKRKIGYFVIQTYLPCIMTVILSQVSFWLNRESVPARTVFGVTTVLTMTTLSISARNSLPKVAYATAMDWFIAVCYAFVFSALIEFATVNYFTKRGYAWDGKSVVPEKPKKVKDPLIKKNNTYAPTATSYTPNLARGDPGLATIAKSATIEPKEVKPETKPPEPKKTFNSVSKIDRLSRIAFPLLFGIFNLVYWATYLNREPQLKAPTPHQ
# Outline: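 Radioligand binding to bovine cerebellar membranes in agonist format, read by filter-based scintillation counting after 1 h. Primary screen in duplicate at 25 uM, with actives followed in concentration series. Gain of signal versus DMSO.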
compound,measurement,setting,value
COC(=O)C=C(C)OP(=O)(OC)OC,outcome,[1],inactive
same,outcome,[2],inactive
Cc1c(F)c(F)c(COC(=O)C2C(/C=C(\Cl)C(F)(F)F)C2(C)C)c(F)c1F (stereo unspecified),outcome,[3],inactive
same,outcome,[4],inactive
same,outcome,[5],inactive
same,outcome,[1],inactive
same,outcome,[2],inactive
CC(C)(C)c1ccc(CSc2cnn(C(C)(C)C)c(=O)c2Cl)cc1,outcome,[1],inactive
same,outcome,[2],inactive
COc1cnc(OC)n2nc(NS(=O)(=O)c3c(OCC(F)F)cccc3C(F)(F)F)nc12,outcome,[6],inactive
same,outcome,[4],inactive
same,outcome,[5],inactive
same,outcome,[1],inactive
same,outcome,[2],inactive
CCON=C(CC)C1=C(O)CC(c2c(C)cc(C)cc2C)CC1=O (stereo unspecified),outcome,[7],inactive
same,outcome,[8],inactive
same,outcome,[1],inactive
same,outcome,[2],inactive
CCc1nn(C)c(C(=O)NCc2ccc(C(C)(C)C)cc2)c1Cl,outcome,[9],inactive
same,outcome,[1],inactive
same,outcome,[2],inactive
N#CC(CCc1ccc(Cl)cc1)(Cn1cncn1)c1ccccc1 (stereo unspecified),outcome,[10],inactive
same,outcome,[1],inactive
same,outcome,[2],inactive
N#Cc1cc(Br)c(O)c(Br)c1,outcome,[8],inactive
same,outcome,[4],inactive
same,outcome,[5],inactive
same,outcome,[1],inactive
same,outcome,[11],inactive
same,outcome,[2],inactive
Cc1cc(Cl)ccc1OCC(=O)O,outcome,[4],inactive
same,outcome,[5],inactive
same,outcome,[1],inactive
same,outcome,[2],inactive
COc1nc(C)nc(NC(=O)NS(=O)(=O)c2ccccc2Cl)n1,outcome,[4],inactive
same,outcome,[5],inactive
N#Cc1nn(-c2c(Cl)cc(C(F)(F)F)cc2Cl)c(N)c1S(=O)C(F)(F)F (stereo unspecified),outcome,[9],inactive
same,outcome,[1],inactive
same,outcome,[2],inactive
CCOc1cc(Oc2ccc(C(F)(F)F)cc2Cl)ccc1[N+](=O)[O-],outcome,[1],inactive
same,outcome,[2],inactive
CC(C)C1(C)N=C(c2nc3ccccc3cc2C(=O)O)NC1=O (stereo unspecified),outcome,[1],inactive
same,outcome,[11],inactive
same,outcome,[2],inactive
CN(C)C(=S)SSC(=S)N(C)C,AC50,[12],11 µM (active)
same,outcome,[10],inactive
same,outcome,[1],inactive
same,AC50,[11],8.97 µM (active)
same,outcome,[2],inactive
CCCN(CCC)c1c([N+](=O)[O-])cc(S(N)(=O)=O)cc1[N+](=O)[O-],AC50,[8],526 nM (active) and 6.79 µM (active)
same,outcome,[4],inactive
same,outcome,[5],inactive
same,outcome,[1],inactive
same,AC50,[11],26.4 µM (active)
same,outcome,[11],inactive
same,outcome,[2],inactive
CS/C(C)=N/OC(=O)N(C)SN(C)C(=O)O/N=C(\C)SC,outcome,[8],inactive
same,outcome,[1],inactive
same,outcome,[2],inactive
COc1nc(NC(C)C)nc(NC(C)C)n1,outcome,[1],inactive
same,outcome,[2],inactive
CCNc1nc(Cl)nc(NC(C)C)n1,outcome,[13],inactive
same,outcome,[5],inactive
same,outcome,[1],inactive
same,outcome,[2],inactive
CC(Oc1ccc(Cl)cc1Cl)C(=O)O (stereo unspecified),outcome,[3],inactive
same,outcome,[5],inactive
same,outcome,[1],inactive
same,outcome,[2],inactive
Fc1ccc(Oc2ccnc3cc(Cl)cc(Cl)c23)cc1,outcome,[1],inactive
same,outcome,[2],inactive
